Here are results for two sequences from article PMC7862700, “An all-to-all approach to the identification of sequence-specific readers for epigenetic DNA modifications on cytosine”.

Common to all, as to experiment: DAPPL (digital affinity profiling via proximity ligation, sequencing); 10 mM Tris-HCl pH 7.5, 50 mM NaCl, 1 mM DTT, 4% glycerol, room temperature, 30 min; GST-TFs on glutathione beads, 16-mer random dsDNA library, 0.1% formaldehyde crosslink after washing; high values mean tight binding
In one test the target is T1, GABPA (Homo sapiens, UniProt Q06546 1-454).
T1 sequence: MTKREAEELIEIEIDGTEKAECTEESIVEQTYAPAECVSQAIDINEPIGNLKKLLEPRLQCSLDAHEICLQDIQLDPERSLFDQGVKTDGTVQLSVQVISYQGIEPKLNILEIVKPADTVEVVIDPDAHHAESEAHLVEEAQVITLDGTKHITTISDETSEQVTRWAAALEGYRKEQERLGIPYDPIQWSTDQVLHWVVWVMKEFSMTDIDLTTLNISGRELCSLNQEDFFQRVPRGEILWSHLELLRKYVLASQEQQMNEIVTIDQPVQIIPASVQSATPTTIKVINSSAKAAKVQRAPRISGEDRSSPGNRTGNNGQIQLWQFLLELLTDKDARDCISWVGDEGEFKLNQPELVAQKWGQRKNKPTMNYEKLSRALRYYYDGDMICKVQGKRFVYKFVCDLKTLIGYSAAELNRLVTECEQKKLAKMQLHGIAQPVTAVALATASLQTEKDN
Conditions: protein: recombinant; tags: N-terminal GST; dsDNA, one strand shown. The procedure, abridged: (§1)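 Human transcription factors carrying a GST fusion were produced in yeast, bound to glutathione beads, tagged with DNA barcodes and pooled together with a tag-only sample. Each pool was held with 200 nmole of a random double-stranded 16-mer DNA library in Tris/NaCl/DTT/glycerol buffer for 30 min at room temperature, then washed, crosslinked in 0.1% formaldehyde, proximity-ligated with BsaI/T4 ligase (1 h, 37 °C), PCR-amplified and sequenced on an Illumina NextSeq500. Binding signal is the read frequency of each hexamer for a given factor divided by its frequency in the tag-only sample.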

A further test deals with ELF1 (Homo sapiens, UniProt P32519 1-619). The conditions noted are these: protein: recombinant; tags: N-terminal GST; dsDNA, one strand shown. The procedure, abridged: as §1
A further test has as its target T2, EHF (Homo sapiens, UniProt Q9NZC4 1-300).
T2 sequence: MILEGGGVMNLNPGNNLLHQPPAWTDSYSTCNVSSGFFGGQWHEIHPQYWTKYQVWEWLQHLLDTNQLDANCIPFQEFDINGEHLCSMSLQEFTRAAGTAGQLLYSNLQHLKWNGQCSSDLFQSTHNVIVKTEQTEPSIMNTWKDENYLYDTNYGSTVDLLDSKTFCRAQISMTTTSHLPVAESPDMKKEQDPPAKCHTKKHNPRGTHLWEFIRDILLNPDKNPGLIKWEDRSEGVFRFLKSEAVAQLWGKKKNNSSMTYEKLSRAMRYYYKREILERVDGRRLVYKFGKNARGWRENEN
Conditions: protein: recombinant; tags: N-terminal GST; dsDNA, one strand shown. The procedure, abridged: as §1

A further test addresses SPI1 (Homo sapiens, UniProt P17947 1-270). The conditions noted are these: protein: recombinant; tags: N-terminal GST; dsDNA, one strand shown. The procedure, abridged: as §1
For a further test, the target named is T3, ELK3 (Homo sapiens, UniProt P41970 1-407).
T3 sequence: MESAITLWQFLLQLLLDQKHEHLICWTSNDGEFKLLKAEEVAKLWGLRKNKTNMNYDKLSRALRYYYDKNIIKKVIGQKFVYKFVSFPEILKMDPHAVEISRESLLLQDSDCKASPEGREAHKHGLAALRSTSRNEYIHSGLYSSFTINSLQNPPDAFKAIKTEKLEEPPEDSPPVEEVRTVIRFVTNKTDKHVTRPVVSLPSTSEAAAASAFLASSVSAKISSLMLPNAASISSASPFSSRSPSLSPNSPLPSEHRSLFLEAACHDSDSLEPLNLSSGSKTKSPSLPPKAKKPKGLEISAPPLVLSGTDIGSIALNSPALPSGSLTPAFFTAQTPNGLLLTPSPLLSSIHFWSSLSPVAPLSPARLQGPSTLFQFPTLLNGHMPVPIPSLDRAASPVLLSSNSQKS
Conditions: protein: recombinant; tags: N-terminal GST; dsDNA, one strand shown. The procedure, abridged: as §1

The next test deals with T4, FEV (Homo sapiens, UniProt Q99581 1-238).
T4 sequence: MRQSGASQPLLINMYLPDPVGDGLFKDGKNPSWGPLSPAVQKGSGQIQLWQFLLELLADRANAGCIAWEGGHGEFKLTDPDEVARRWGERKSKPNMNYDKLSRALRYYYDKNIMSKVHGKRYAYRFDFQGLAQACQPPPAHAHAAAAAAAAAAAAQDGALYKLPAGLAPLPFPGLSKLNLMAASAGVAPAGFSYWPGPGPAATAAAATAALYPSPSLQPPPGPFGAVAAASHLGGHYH
The conditions noted are these: protein: recombinant; tags: N-terminal GST; dsDNA, one strand shown. The procedure, abridged:
as §1

The target of another test is HSF1 (Homo sapiens, UniProt Q00613 1-529). The conditions noted are these: protein: recombinant; tags: N-terminal GST; chain copies: 3; dsDNA, one strand shown. The procedure, abridged: as §1
The target in another test is ELF4 (Homo sapiens, UniProt Q99607 1-663). Conditions: protein: recombinant; tags: N-terminal GST; dsDNA, one strand shown. The procedure, abridged: as §1
The target in a further test is T5, ELK4 (Homo sapiens, UniProt P28324-2 1-405).
T5 sequence: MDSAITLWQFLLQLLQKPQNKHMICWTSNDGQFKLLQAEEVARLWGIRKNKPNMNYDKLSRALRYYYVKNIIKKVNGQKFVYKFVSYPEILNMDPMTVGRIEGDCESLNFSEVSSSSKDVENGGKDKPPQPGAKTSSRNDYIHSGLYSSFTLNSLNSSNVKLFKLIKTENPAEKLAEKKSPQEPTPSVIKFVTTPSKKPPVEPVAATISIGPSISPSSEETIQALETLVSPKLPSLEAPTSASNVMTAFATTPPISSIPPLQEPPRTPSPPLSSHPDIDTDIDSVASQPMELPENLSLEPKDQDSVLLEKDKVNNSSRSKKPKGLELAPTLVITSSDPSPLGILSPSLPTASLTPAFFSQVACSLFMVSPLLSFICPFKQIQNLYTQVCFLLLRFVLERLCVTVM
Conditions: protein: recombinant; tags: N-terminal GST; dsDNA, one strand shown. The procedure, abridged:
as §1

The target in another test is T6, ELF3 (Homo sapiens, UniProt P78545 1-371).
T6 sequence: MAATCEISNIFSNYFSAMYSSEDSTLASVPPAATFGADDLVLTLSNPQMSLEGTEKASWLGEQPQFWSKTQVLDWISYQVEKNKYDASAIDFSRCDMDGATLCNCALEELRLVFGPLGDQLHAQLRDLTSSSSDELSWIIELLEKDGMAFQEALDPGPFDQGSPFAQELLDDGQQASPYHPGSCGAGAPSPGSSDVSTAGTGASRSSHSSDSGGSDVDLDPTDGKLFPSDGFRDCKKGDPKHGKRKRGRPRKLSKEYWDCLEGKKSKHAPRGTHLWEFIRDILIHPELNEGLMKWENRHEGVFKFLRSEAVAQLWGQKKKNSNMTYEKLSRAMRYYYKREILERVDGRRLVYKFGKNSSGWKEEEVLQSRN
The conditions noted are these: protein: recombinant; tags: N-terminal GST; dsDNA, one strand shown. The procedure, abridged:
as §1

A further test concerns the target T7, ERF (Homo sapiens, UniProt P50548 1-548).
T7 sequence: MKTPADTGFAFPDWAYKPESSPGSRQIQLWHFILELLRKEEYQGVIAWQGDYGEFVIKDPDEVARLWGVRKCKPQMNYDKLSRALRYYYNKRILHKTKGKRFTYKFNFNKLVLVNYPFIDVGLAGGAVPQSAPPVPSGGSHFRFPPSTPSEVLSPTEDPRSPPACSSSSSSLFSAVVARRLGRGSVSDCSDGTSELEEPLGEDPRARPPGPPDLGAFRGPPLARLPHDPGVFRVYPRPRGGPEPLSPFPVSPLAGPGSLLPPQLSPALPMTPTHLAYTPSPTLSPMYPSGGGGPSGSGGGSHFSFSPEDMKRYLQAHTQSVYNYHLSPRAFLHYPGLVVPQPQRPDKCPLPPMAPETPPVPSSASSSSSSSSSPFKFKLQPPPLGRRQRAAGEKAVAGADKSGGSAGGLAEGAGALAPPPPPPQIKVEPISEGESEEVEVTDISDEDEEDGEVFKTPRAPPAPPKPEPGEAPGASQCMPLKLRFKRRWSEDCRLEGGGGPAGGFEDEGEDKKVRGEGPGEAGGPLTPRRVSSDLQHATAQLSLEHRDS
The conditions noted are these: protein: recombinant; tags: N-terminal GST; dsDNA, one strand shown. The procedure, abridged:
as §1

A further test has as its target T8, ETS2 (Homo sapiens, UniProt P15036 1-469).
T8 sequence: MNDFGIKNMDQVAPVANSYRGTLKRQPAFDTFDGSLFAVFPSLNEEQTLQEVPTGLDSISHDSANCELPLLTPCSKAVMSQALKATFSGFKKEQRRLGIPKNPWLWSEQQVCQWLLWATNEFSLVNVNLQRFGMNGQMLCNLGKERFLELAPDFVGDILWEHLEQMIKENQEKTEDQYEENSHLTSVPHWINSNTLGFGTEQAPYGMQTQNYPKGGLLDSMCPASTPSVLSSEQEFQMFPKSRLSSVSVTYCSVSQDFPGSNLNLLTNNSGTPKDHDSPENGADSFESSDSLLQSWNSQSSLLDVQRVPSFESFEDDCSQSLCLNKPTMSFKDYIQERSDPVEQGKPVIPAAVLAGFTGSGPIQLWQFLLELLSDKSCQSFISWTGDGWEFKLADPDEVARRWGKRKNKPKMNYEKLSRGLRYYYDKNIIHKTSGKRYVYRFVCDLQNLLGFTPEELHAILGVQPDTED
Conditions: protein: recombinant; tags: N-terminal GST; dsDNA, one strand shown. The procedure, abridged:
as §1

Another test concerns the target T9, ETV7 (Homo sapiens, UniProt Q9Y603 1-341).
T9 sequence: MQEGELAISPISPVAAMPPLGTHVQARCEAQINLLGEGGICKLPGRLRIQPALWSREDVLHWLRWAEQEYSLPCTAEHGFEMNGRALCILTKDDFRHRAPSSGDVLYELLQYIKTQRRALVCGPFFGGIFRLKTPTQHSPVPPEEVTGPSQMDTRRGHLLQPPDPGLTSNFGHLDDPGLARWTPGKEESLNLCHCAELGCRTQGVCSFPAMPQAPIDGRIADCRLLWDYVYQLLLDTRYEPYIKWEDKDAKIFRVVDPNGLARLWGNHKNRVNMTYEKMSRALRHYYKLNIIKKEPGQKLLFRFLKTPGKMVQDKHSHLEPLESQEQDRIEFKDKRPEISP
Conditions: protein: recombinant; tags: N-terminal GST; dsDNA, one strand shown. The procedure, abridged: as §1

For another test, the target named is ETV6 (Homo sapiens, UniProt P41212 1-452). The conditions noted are these: protein: recombinant; tags: N-terminal GST; dsDNA, one strand shown. The procedure, abridged: as §1
In another test the target is CRX (Homo sapiens, UniProt O43186 1-299). Conditions: protein: recombinant; tags: N-terminal GST; dsDNA, one strand shown. The procedure, abridged: as §1
Chain of CRX (O43186 whole entry): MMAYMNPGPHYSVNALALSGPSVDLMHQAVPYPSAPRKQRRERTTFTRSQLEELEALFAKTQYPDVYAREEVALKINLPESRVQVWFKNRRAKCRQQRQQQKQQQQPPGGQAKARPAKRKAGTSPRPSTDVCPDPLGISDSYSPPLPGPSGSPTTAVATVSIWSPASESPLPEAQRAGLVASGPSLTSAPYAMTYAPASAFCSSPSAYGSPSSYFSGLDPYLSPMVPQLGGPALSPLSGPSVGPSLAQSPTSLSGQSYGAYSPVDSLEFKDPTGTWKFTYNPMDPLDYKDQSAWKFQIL

Chain of HSF1 (Q00613 whole entry): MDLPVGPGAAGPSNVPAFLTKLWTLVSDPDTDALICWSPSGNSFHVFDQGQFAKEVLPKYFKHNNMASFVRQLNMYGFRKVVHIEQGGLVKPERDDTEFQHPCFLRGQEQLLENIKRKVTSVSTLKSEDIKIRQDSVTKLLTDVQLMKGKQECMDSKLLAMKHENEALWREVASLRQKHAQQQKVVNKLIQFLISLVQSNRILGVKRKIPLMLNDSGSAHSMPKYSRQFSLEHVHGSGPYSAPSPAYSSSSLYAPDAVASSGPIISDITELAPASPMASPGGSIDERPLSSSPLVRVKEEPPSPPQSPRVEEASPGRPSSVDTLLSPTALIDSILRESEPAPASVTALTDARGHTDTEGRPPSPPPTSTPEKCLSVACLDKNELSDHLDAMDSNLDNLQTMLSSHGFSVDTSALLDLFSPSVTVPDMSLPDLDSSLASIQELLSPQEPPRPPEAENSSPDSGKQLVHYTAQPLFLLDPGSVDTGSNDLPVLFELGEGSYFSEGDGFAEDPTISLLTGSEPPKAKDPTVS
Chain of ETV6 (P41212 whole entry): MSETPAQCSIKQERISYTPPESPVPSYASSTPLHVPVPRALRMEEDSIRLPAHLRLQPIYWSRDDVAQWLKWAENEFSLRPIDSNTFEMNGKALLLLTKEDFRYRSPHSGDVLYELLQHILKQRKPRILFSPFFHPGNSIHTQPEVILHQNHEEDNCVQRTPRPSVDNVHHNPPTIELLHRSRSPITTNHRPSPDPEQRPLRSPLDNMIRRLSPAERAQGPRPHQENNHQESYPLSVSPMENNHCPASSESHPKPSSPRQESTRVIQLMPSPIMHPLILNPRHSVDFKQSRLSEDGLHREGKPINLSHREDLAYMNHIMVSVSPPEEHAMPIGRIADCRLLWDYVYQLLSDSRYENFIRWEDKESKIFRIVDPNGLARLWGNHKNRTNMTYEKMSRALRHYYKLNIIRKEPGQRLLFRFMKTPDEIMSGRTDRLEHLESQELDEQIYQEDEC
Chain of ELF4 (Q99607 whole entry): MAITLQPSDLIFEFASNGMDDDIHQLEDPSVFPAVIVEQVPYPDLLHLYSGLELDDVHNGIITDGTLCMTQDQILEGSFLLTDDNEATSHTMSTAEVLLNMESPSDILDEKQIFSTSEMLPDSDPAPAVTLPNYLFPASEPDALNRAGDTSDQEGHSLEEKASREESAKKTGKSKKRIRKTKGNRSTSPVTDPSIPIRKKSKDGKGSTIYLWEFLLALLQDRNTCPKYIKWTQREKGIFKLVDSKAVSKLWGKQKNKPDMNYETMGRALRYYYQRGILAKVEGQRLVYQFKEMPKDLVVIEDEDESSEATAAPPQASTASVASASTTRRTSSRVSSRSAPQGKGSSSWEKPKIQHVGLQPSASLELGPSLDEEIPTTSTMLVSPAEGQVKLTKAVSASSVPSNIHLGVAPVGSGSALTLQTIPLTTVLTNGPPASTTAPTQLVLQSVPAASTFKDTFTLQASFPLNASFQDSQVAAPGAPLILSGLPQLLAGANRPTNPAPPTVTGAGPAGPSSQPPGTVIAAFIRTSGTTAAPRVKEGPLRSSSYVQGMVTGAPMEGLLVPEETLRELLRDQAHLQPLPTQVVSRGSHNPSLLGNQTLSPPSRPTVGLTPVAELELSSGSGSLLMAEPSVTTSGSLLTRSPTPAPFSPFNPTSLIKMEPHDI
Chain of ELF1 (P32519 whole entry): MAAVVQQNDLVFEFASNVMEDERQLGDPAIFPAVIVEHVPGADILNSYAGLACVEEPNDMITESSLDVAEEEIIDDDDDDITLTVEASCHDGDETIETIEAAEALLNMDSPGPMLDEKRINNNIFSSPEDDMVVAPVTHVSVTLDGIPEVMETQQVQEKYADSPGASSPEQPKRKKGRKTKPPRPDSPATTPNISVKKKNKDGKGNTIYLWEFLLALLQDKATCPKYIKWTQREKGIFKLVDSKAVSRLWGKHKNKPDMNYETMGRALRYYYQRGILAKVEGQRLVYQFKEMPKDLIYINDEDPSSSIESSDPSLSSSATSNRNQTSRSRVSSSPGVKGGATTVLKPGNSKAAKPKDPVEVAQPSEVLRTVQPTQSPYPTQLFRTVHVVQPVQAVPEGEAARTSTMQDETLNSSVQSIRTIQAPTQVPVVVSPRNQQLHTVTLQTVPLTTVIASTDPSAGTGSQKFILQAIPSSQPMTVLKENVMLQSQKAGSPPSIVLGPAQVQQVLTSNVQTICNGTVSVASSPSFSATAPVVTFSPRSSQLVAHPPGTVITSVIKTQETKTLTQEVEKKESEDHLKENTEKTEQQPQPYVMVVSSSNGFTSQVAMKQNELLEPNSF

For CGAATG, the binding signal is 1.12 fold enrichment (6-mer frequency, TF over GST control) with GABPA; 1.05 fold enrichment (6-mer frequency, TF over GST control) with ELF1; 1.05 fold enrichment (6-mer frequency, TF over GST control) with EHF; 1.03 fold enrichment (6-mer frequency, TF over GST control) with SPI1; 1.01 fold enrichment (6-mer frequency, TF over GST control) with ELK3; 1.01 fold enrichment (6-mer frequency, TF over GST control) with FEV. The binding signal in the test with HSF1 was 1.5 fold enrichment (6-mer frequency, TF over GST control); with ELF4, 1.13 fold enrichment (6-mer frequency, TF over GST control); with ELK4, 1.07 fold enrichment (6-mer frequency, TF over GST control); in the test with ELF3 it was 1.12 fold enrichment (6-mer frequency, TF over GST control); in the test with ERF, 1.02 fold enrichment (6-mer frequency, TF over GST control); with ETS2 it was 1.14 fold enrichment (6-mer frequency, TF over GST control). In addition, the binding signal in the test with ETV7 was 1.08 fold enrichment (6-mer frequency, TF over GST control); with ETV6, 1.11 fold enrichment (6-mer frequency, TF over GST control).

With ATCAGA, the binding signal in the test with GABPA is 1.11 fold enrichment (6-mer frequency, TF over GST control); with HSF1, 1.09 fold enrichment (6-mer frequency, TF over GST control); in the test with ELK4, 1.05 fold enrichment (6-mer frequency, TF over GST control); in the test with CRX, 1.25 fold enrichment (6-mer frequency, TF over GST control).
